Source: paper PMC10812921, “Transcriptional Coactivator BOB1 (OBF1, OCA-B) Modulates the Specificity of DNA Recognition by the POU-Domain Factors OCT1 and OCT2 in a Monomeric Configuration”

Legend:
POU1 (OCT1 POU domain) = POU1 (OCT1 POU domain) (human, UniProt P14859 260-458); assay: EMSA-SELEX-seq; no BOB1; 20 mM Tris-HCl pH 7.6, 140 mM NaCl, 10% glycerol, 0.5 mM EDTA, 0.05% Triton X-100, 0.1 mg/mL BSA, 0.1 mg/mL poly(dI-dC), 5 mM DTT, room temperature, 20 min; high values mean tight binding; settings: protein: recombinant; dsDNA, one strand shown
Chain of POU1 (OCT1 POU domain) (P14859 260-458): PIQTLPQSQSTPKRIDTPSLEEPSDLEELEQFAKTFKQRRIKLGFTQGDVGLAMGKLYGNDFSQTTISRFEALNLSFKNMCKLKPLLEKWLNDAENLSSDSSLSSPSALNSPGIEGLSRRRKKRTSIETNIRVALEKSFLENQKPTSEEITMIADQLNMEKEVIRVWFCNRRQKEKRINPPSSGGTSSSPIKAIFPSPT
Outline: (§1)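 After expression in E. coli BL21, tagged POU-domain proteins were purified under denaturing conditions and then renatured. Each binding reaction held 30 ng protein and 300 ng of a PCR-amplified double-stranded random 35-nt library in 20 μL Tris–HCl pH 7.6 binding buffer, with or without 28 ng coactivator protein, for 20 min at RT. Bands holding complexes were cut from native 6% PAGE, eluted and PCR-amplified across four rounds, and the output was Illumina-sequenced. The value given for binding preference is the share, in percent, of sequenced 8-mers fitting a motif pattern.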

POU2 (OCT2 POU domain) = biological target: T1, POU2 (OCT2 POU domain) (human, UniProt P09086 175-386); assay: as above; settings: protein: recombinant; dsDNA, one strand shown
T1 sequence: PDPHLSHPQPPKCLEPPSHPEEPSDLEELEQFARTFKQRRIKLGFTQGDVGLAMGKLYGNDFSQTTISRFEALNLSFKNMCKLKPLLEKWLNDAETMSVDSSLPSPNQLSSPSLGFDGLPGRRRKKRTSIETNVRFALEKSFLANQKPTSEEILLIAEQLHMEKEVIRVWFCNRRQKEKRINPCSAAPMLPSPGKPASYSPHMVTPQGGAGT
Outline: as §1

[1] = biological target: POU1 (OCT1 POU domain);BOB1 (OBF1, OCA-B) (human;human, UniProt P14859;Q16633 260-458;1-256, |); assay: EMSA-SELEX-seq; with BOB1 (ternary complex band); 20 mM Tris-HCl pH 7.6, 140 mM NaCl, 10% glycerol, 0.5 mM EDTA, 0.05% Triton X-100, 0.1 mg/mL BSA, 0.1 mg/mL poly(dI-dC), 5 mM DTT, room temperature, 20 min; high values mean tight binding; settings: protein: recombinant;recombinant; copies: 1;1; dsDNA, one strand shown
Outline: as §1

[2] = biological target: T2, POU2 (OCT2 POU domain);BOB1 (OBF1, OCA-B) (human;human, UniProt P09086;Q16633 175-386;1-256, |); assay: as above; settings: protein: recombinant;recombinant; copies: 1;1; dsDNA, one strand shown
T2 sequence 1: T1 sequence
T2 sequence 2: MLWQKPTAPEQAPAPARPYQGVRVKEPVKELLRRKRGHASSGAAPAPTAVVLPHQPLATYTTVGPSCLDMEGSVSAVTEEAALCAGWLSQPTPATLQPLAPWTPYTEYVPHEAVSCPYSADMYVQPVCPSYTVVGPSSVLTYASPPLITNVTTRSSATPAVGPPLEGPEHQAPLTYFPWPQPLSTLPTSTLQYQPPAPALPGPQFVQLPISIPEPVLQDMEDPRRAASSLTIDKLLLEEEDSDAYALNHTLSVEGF
Outline: as §1

Row | Sequence | binding signal (POU1 (OCT1 POU domain)) | binding signal (POU2 (OCT2 POU domain)) | binding signal [1] | binding signal [2]
1 | ATATCAAT | 0.117 % of ANNNNAAN 8-mers | 0.139 % of ANNNNAAN 8-mers | 0.0804 % of ANNNNAAN 8-mers | 0.0776 % of ANNNNAAN 8-mers
2 | ACTAAAAC | 0.0233 % of ANNNNAAN 8-mers | 0.0311 % of ANNNNAAN 8-mers | 0.023 % of ANNNNAAN 8-mers | 0.0297 % of ANNNNAAN 8-mers
3 | ACTACAAA | 0.0214 % of ANNNNAAN 8-mers | 0.0391 % of ANNNNAAN 8-mers | 0.0285 % of ANNNNAAN 8-mers | 0.0256 % of ANNNNAAN 8-mers
4 | AACCCAAC | 0.0103 % of ANNNNAAN 8-mers | 0.0132 % of ANNNNAAN 8-mers | 0.0113 % of ANNNNAAN 8-mers | 0.0182 % of ANNNNAAN 8-mers
5 | ATGTGAAG | 0.0484 % of ANNNNAAN 8-mers | 0.0627 % of ANNNNAAN 8-mers | 0.046 % of ANNNNAAN 8-mers | 0.0429 % of ANNNNAAN 8-mers
6 | AATCAAAC | 0.0526 % of ANNNNAAN 8-mers | 0.057 % of ANNNNAAN 8-mers | 0.0765 % of ANNNNAAN 8-mers | 0.0405 % of ANNNNAAN 8-mers
7 | AAGGAAAT | 0.199 % of ANNNNAAN 8-mers | 0.157 % of ANNNNAAN 8-mers | 0.288 % of ANNNNAAN 8-mers | 0.171 % of ANNNNAAN 8-mers
8 | ACGTAAAC | 0.0358 % of ANNNNAAN 8-mers | 0.0299 % of ANNNNAAN 8-mers | 0.0433 % of ANNNNAAN 8-mers | 0.0405 % of ANNNNAAN 8-mers
9 | AACGTAAC | 0.0179 % of ANNNNAAN 8-mers | 0.0236 % of ANNNNAAN 8-mers | 0.0211 % of ANNNNAAN 8-mers | 0.0272 % of ANNNNAAN 8-mers
10 | ACCAGAAA | 0.029 % of ANNNNAAN 8-mers | 0.0242 % of ANNNNAAN 8-mers | 0.0254 % of ANNNNAAN 8-mers | 0.0157 % of ANNNNAAN 8-mers
11 | AATATAAA | 0.156 % of ANNNNAAN 8-mers | 0.178 % of ANNNNAAN 8-mers | 0.107 % of ANNNNAAN 8-mers | 0.101 % of ANNNNAAN 8-mers
12 | AGGTAAAA | 0.129 % of ANNNNAAN 8-mers | 0.1 % of ANNNNAAN 8-mers | 0.146 % of ANNNNAAN 8-mers | 0.085 % of ANNNNAAN 8-mers
13 | AACCAAAT | 0.166 % of ANNNNAAN 8-mers | 0.121 % of ANNNNAAN 8-mers | 0.257 % of ANNNNAAN 8-mers | 0.18 % of ANNNNAAN 8-mers
14 | AACTCAAA | 0.0397 % of ANNNNAAN 8-mers | 0.0368 % of ANNNNAAN 8-mers | 0.0445 % of ANNNNAAN 8-mers | 0.0231 % of ANNNNAAN 8-mers
15 | ACGGTAAT | 0.0984 % of ANNNNAAN 8-mers | 0.143 % of ANNNNAAN 8-mers | 0.0741 % of ANNNNAAN 8-mers | 0.109 % of ANNNNAAN 8-mers
16 | AGGTCAAC | 0.0198 % of ANNNNAAN 8-mers | 0.0288 % of ANNNNAAN 8-mers | 0.0269 % of ANNNNAAN 8-mers | 0.0289 % of ANNNNAAN 8-mers
17 | ATATTAAC | 0.151 % of ANNNNAAN 8-mers | 0.189 % of ANNNNAAN 8-mers | 0.0667 % of ANNNNAAN 8-mers | 0.0751 % of ANNNNAAN 8-mers
18 | ACAACAAA | 0.0301 % of ANNNNAAN 8-mers | 0.0265 % of ANNNNAAN 8-mers | 0.0371 % of ANNNNAAN 8-mers | 0.0248 % of ANNNNAAN 8-mers
19 | ATGTTAAA | 0.212 % of ANNNNAAN 8-mers | 0.216 % of ANNNNAAN 8-mers | 0.0956 % of ANNNNAAN 8-mers | 0.0892 % of ANNNNAAN 8-mers
20 | AACCGAAA | 0.0271 % of ANNNNAAN 8-mers | 0.0293 % of ANNNNAAN 8-mers | 0.0265 % of ANNNNAAN 8-mers | 0.0256 % of ANNNNAAN 8-mers
21 | ACGTGAAT | 0.0732 % of ANNNNAAN 8-mers | 0.107 % of ANNNNAAN 8-mers | 0.0558 % of ANNNNAAN 8-mers | 0.0784 % of ANNNNAAN 8-mers
22 | AACATAAG | 0.0694 % of ANNNNAAN 8-mers | 0.0731 % of ANNNNAAN 8-mers | 0.041 % of ANNNNAAN 8-mers | 0.0396 % of ANNNNAAN 8-mers
23 | AAATTAAA | 0.328 % of ANNNNAAN 8-mers | 0.349 % of ANNNNAAN 8-mers | 0.213 % of ANNNNAAN 8-mers | 0.217 % of ANNNNAAN 8-mers
24 | ACATTAAA | 0.104 % of ANNNNAAN 8-mers | 0.125 % of ANNNNAAN 8-mers | 0.0624 % of ANNNNAAN 8-mers | 0.0611 % of ANNNNAAN 8-mers
25 | ACTTAAAT | 0.0767 % of ANNNNAAN 8-mers | 0.11 % of ANNNNAAN 8-mers | 0.0714 % of ANNNNAAN 8-mers | 0.057 % of ANNNNAAN 8-mers
26 | ATTACAAC | 0.0313 % of ANNNNAAN 8-mers | 0.042 % of ANNNNAAN 8-mers | 0.0258 % of ANNNNAAN 8-mers | 0.0223 % of ANNNNAAN 8-mers
27 | ACGTCAAT | 0.0339 % of ANNNNAAN 8-mers | 0.0426 % of ANNNNAAN 8-mers | 0.0269 % of ANNNNAAN 8-mers | 0.0322 % of ANNNNAAN 8-mers
28 | AGACGAAA | 0.0309 % of ANNNNAAN 8-mers | 0.0472 % of ANNNNAAN 8-mers | 0.0343 % of ANNNNAAN 8-mers | 0.0264 % of ANNNNAAN 8-mers
29 | AAATGAAT | 0.256 % of ANNNNAAN 8-mers | 0.273 % of ANNNNAAN 8-mers | 0.181 % of ANNNNAAN 8-mers | 0.239 % of ANNNNAAN 8-mers
30 | AACAGAAT | 0.0645 % of ANNNNAAN 8-mers | 0.0679 % of ANNNNAAN 8-mers | 0.0507 % of ANNNNAAN 8-mers | 0.0594 % of ANNNNAAN 8-mers
